Source: PubChem BioAssay AID435009 (The Scripps Research Institute Molecular Screening Center, 2010)
Unmarked numbers belong to inactive results. Active and inactive are the calls of the source. How the calls were made is not given here.

Test: XO enzyme superoxide output inhibition – biochemical, IC50, set 2, NOX1 inhibitor project, late-stage follow-up (AID 435009)
Conditions: Xanthine oxidase enzyme assay, ROS/superoxide detection

| SMILES | IC50 |
| --- | --- |
| CSc1ccc(NC(=O)Nc2ccc(N(C)C)cc2)cc1 | 1.2 µM (active) |
| Fc1ccc(NC(=S)NNC(=S)Nc2ccccc2)cc1 | 0.5 µM (active) |
| FC(F)(F)c1ccc2c(c1)Nc1ccccc1S2 | 5 µM (active) |
| COc1cc(-c2nc(-c3ccccc3)c(-c3ccccc3)[nH]2)cc(OC)c1O | 0.9 µM (active) |
| Cc1cc(Cl)ccc1NC(=S)NNC(=S)Nc1ccc(F)cc1 | 3.3 µM (active) |
| CN(C)c1ccc(NC(=O)Nc2ccc(OCc3ccccc3)cc2)cc1 | 1.3 µM (active) |
| COc1cc(-c2nc(-c3ccccc3)c(-c3ccccc3)[nH]2)ccc1O | 0.01 µM (active) |
| Oc1c(Br)cc(/C=N/Nc2c(Cl)cncc2Cl)cc1Br | > 5 µM |
| CN(C)c1ccc(/C=N/Nc2c(Cl)cncc2Cl)cc1 | > 5 µM |
